Experimental data published in PubChem BioAssay (EPA / NIEHS).
Records with an inconclusive call do not appear. Activity calls are given as the source filed them. Rule for the calls, unless noted: active = hit-call score of the fitted dose curve at least 0.9, where 1 is the maximum; inconclusive = response in the unintended direction; inactive = score below 0.9.

Tests used:
[1] = ATG_VDRE_CIS: Attagene CIS-FACTORIAL HepG2 Assay for human Vitamin D Receptor Element (VDRE) (AID 2282968; active = hit-call score of the fitted dose curve at least 0.9, where 1 is the maximum; inactive = score below 0.9); details: HepG2 VDRE cis-reporter transcription, actives raise or lower the signal
Summary of the method: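 Measures endogenous factor activity through cis-element-driven reporter transcripts in transiently transfected HepG2. Cells are treated 24 h; reporter mRNA is quantified by RT-PCR and capillary electrophoresis; fitting is bidirectional.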

[2] = target: X-box-binding protein 1 (Homo sapiens) (UniProt P17861); experiment: ATG_Xbp1_CIS: Attagene CIS-FACTORIAL HepG2 Assay for human X-box Binding Protein 1 (XBP1) (AID 2282972; active = hit-call score of the fitted dose curve at least 0.9, where 1 is the maximum; inactive = score below 0.9); details: HepG2 XBP1 cis-element reporter, Attagene multiplex; actives raise or lower the signal
Sequence of X-box-binding protein 1 (Homo sapiens) (P17861 whole entry, looked up): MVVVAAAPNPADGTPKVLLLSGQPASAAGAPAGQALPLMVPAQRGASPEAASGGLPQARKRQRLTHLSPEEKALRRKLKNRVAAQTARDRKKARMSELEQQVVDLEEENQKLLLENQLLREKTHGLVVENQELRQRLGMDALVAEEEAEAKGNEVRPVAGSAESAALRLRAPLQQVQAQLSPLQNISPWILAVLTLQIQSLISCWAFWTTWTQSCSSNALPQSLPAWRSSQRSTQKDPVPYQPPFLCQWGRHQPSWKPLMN
Summary of the method: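 Human hepatoma HepG2, cis-element reporter system, 24 h treatment; mRNA quantified by RT-PCR/CE fluorescence; fit relative to DMSO.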

[3] = ATG_GAL4_TRANS: Attagene TRANS-FACTORIAL HepG2 Assay for GAL4 (Internal Marker) (AID 2282976); details: HepG2 Attagene TRANS GAL4 internal marker reporter
Summary of the method: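 HepG2 cells transiently transfected with multiplexed GAL4-UAS reporter constructs were dosed for 24 h. Reporter mRNA was measured by RT-PCR, 6-FAM primer extension, HpaI digestion and capillary electrophoresis, and gain of signal was fitted relative to DMSO.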

[4] = target: Glucocorticoid receptor (Homo sapiens) (UniProt P04150); experiment: ATG_GR_TRANS: Attagene TRANS-FACTORIAL HepG2 Assay for human Glucocorticoid Receptor (GR) (AID 2282978); details: HepG2 Attagene TRANS GR reporter, mRNA transcription;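 note: activators score as hits since higher reporter transcript over DMSO is fitted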
Sequence of Glucocorticoid receptor (Homo sapiens) (P04150 whole entry, looked up, the tested form may be a part): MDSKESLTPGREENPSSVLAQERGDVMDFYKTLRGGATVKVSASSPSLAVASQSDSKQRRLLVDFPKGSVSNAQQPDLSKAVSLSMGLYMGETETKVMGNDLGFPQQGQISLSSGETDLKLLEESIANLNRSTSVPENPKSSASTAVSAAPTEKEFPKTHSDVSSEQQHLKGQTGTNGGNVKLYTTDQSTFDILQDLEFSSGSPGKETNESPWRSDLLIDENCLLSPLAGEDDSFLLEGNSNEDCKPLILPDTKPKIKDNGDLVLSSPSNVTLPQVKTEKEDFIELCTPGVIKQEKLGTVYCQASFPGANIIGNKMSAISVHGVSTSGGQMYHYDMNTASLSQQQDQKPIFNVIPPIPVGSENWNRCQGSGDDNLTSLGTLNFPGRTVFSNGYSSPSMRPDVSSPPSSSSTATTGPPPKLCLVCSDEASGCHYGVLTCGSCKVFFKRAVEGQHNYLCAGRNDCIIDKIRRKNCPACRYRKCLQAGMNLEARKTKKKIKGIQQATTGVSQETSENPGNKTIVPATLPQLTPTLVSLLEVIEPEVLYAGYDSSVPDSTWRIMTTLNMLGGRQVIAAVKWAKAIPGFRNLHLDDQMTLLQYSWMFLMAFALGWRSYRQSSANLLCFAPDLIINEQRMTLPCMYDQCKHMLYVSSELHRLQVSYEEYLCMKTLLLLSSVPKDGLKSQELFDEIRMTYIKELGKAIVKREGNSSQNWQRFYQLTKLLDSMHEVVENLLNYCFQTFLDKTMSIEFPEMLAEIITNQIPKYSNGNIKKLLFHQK
Summary of the method: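 HepG2 transient transfection, multiple reporter units, GAL4-UAS under NR-GAL4 chimera control. 24 h treatment. Reporter mRNA by RT-PCR/CE fluorescence, DMSO as negative control.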

[5] = ATG_M_19_TRANS: Attagene TRANS-FACTORIAL HepG2 Assay for M19 Transcription Factor (Internal Marker) (AID 2282974); details: HepG2 Attagene TRANS-FACTORIAL M19 internal marker reporter
Summary of the method: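 Gain-of-signal in reporter mRNA, relative to DMSO, was scored from capillary electrophoresis fluorescence. HepG2 cells carried transiently transfected multiple reporter transcription units and were incubated with test chemicals for 24 h.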

[6] = target: Estrogen-related receptor gamma (Homo sapiens) (UniProt P62508); experiment: ATG_ERRg_TRANS: Attagene TRANS-FACTORIAL HepG2 Assay for human Estrogen-Related Receptor gamma (ERRg) (AID 2282977); details: HepG2 Attagene TRANS reporter, ERRg transactivation;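 note: hits increase reporter signal over DMSO so potencies reflect activators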
Sequence of Estrogen-related receptor gamma (Homo sapiens) (P62508 whole entry, looked up, the tested form may be a part): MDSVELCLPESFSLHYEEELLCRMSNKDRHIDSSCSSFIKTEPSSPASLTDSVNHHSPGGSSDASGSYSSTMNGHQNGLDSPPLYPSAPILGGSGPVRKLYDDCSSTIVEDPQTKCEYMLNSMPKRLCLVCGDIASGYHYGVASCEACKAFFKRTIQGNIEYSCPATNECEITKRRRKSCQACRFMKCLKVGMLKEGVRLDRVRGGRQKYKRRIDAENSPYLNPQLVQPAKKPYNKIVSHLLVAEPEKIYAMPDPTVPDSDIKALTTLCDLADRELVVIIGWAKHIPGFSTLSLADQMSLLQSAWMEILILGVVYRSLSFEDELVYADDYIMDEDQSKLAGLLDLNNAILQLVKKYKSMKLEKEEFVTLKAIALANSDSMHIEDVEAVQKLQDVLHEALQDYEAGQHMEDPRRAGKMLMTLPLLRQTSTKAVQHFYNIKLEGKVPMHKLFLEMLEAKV
Summary of the method: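 Exogenous NR-Gal4 chimera activity was assessed in HepG2 cells bearing transfected GAL4-UAS reporters. After 24 h dosing, total RNA underwent RT-PCR, fluorescent primer extension and HpaI digestion before capillary electrophoresis, with gain of signal scored against DMSO.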

[7] = target: Androgen receptor (Homo sapiens) (UniProt P10275); experiment: ATG_AR_TRANS: Attagene TRANS-FACTORIAL HepG2 Assay for human Androgen Receptor (AR) (AID 2282973); details: HepG2 Attagene TRANS-FACTORIAL AR reporter transcription
Sequence of Androgen receptor (Homo sapiens) (P10275 whole entry, looked up, the tested form may be a part): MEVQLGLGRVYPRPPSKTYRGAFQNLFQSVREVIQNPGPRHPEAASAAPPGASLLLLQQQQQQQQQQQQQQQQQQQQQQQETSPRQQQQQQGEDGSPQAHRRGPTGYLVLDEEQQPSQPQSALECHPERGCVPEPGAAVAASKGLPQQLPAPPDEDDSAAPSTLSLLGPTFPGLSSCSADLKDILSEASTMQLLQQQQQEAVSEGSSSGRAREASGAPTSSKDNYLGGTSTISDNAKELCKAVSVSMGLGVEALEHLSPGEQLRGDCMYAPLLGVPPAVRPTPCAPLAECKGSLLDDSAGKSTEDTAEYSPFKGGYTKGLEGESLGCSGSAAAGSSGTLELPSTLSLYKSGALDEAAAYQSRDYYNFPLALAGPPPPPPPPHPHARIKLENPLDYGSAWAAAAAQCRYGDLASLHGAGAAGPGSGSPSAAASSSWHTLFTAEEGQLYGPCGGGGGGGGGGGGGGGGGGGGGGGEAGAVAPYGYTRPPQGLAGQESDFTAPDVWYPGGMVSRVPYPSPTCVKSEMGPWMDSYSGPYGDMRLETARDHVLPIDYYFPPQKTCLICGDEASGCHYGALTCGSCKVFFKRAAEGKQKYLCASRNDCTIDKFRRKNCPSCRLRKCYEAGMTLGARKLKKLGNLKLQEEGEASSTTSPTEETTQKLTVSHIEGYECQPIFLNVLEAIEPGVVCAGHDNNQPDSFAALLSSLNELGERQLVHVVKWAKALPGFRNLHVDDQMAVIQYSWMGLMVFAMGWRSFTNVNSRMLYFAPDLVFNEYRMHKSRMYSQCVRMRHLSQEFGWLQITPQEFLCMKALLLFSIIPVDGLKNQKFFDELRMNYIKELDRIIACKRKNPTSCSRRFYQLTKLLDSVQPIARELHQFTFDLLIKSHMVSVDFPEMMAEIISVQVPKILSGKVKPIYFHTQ
Summary of the method: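 HepG2 cells transiently transfected with multiplexed GAL4-UAS reporter units and chimeric NR-Gal4 fusion; 24 h compound exposure. Reporter mRNA measured by RT-PCR, 6-FAM labelling, HpaI digestion and capillary electrophoresis; gain-of-signal fitted relative to DMSO baseline.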

[8] = target: Nuclear receptor subfamily 1 group I member 3 (Homo sapiens) (UniProt Q14994); experiment: ATG_CAR_TRANS: Attagene TRANS-FACTORIAL HepG2 Assay for human Constitutive Androstane Receptor (CAR) (AID 2282969); details: HepG2 Attagene TRANS-FACTORIAL CAR reporter;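 note: activators raise reporter mRNA above DMSO so AC50 marks induction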
Sequence of Nuclear receptor subfamily 1 group I member 3 (Homo sapiens) (Q14994 whole entry, looked up, the tested form may be a part): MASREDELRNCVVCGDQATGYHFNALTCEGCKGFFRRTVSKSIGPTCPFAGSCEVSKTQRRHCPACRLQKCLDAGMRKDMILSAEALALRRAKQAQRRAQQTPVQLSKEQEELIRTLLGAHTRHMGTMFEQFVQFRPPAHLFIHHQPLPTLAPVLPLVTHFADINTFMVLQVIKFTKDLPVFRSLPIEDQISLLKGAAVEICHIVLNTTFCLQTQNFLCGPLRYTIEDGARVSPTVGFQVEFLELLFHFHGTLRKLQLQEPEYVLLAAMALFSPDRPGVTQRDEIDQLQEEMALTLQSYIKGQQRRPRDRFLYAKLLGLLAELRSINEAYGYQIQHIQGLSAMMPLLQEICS
Summary of the method: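 Signal is reporter mRNA induction relative to DMSO, measured 24 h after dosing by RT-PCR with fluorescent primer extension and capillary electrophoresis. Human HepG2 liver cells carried transiently transfected chimeric NR-Gal4/GAL4-UAS reporter constructs.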

[9] = target: Estrogen receptor (Homo sapiens) (UniProt P03372); experiment: ATG_ERa_TRANS: Attagene TRANS-FACTORIAL HepG2 Assay for human Estrogen Receptor alpha (ERa) (AID 2282970); details: HepG2 Attagene TRANS ERa GAL4 reporter, mRNA
Sequence of Estrogen receptor (Homo sapiens) (P03372 whole entry, looked up, the tested form may be a part): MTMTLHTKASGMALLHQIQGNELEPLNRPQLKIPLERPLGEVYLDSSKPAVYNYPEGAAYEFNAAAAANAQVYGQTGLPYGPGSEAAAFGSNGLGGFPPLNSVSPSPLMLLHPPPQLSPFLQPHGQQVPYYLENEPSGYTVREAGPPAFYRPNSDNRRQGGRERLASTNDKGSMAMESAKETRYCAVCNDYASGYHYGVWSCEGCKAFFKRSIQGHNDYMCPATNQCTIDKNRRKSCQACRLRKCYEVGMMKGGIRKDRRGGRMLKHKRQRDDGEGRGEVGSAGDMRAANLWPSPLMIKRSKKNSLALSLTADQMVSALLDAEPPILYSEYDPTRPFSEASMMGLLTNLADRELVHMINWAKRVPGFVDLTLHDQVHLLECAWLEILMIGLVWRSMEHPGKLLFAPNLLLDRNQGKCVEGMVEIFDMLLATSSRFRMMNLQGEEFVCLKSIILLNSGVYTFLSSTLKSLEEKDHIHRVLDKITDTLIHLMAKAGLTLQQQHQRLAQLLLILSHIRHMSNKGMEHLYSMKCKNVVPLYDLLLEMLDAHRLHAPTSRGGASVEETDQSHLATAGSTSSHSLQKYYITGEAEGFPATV
Summary of the method: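 One of 30 multiplexed endpoints from a HepG2 TRANS system, this one reports ERa-Gal4-driven reporter mRNA. Transcripts were quantified 24 hours post-dosing by fluorescent RT-PCR and capillary electrophoresis, with activity scored as induction over DMSO.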

[10] = target: Steroid hormone receptor ERR1 (Homo sapiens) (UniProt P11474); experiment: ATG_ERRa_TRANS: Attagene TRANS-FACTORIAL HepG2 Assay for human Estrogen-Related Receptor alpha (ERRa) (AID 2282971); details: HepG2 Attagene TRANS reporter, ERRa transactivation
Sequence of Steroid hormone receptor ERR1 (Homo sapiens) (P11474 whole entry, looked up, the tested form may be a part): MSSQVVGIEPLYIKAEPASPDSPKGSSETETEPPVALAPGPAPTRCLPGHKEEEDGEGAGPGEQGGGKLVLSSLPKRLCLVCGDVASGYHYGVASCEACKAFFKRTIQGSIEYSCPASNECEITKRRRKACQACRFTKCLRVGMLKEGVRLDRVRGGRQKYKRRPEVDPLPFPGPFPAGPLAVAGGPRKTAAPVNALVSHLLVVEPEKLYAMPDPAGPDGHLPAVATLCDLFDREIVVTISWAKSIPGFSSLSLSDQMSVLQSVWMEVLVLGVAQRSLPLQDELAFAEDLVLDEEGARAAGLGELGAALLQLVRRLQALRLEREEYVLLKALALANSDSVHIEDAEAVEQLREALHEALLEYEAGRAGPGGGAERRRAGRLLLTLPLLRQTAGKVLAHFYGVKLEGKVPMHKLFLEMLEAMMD
Summary of the method: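 HepG2 cells transiently transfected with multiplexed GAL4-UAS reporter units reading chimeric ERRa-Gal4 activity; 24 h compound exposure. Reporter mRNA measured by RT-PCR, 6-FAM labelling, HpaI digest and capillary electrophoresis; gain of signal fitted versus DMSO baseline.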

SMILES: COc1nn(C(=O)NS(=O)(=O)c2ccccc2OC(F)(F)F)c(=O)n1C
- outcome [1]: inactive
- outcome [2]: inactive
- outcome [3]: inactive
- outcome [4]: inactive

SMILES: Clc1cccc(Cl)c1
- outcome [1]: inactive
- outcome [2]: inactive
- outcome [5]: inactive
- outcome [3]: inactive
- outcome [6]: inactive
- outcome [4]: inactive

SMILES: Cc1cc(C)cc(C)c1
- outcome [1]: inactive
- outcome [2]: inactive
- outcome [5]: inactive
- outcome [3]: inactive

SMILES: N#CS
- outcome [1]: inactive
- outcome [2]: inactive
- outcome [3]: inactive
- outcome [4]: inactive

SMILES: C=CC(Cl)CCl (stereo not drawn)
- outcome [1]: inactive
- outcome [7]: inactive
- outcome [4]: inactive

SMILES: CN(C)C(=S)S
- outcome [1]: inactive
- outcome [2]: inactive
- outcome [5]: inactive
- outcome [3]: inactive

SMILES: CCOC(=O)Cc1ccccc1
- outcome [1]: inactive
- outcome [7]: inactive
- outcome [5]: inactive
- outcome [3]: inactive

SMILES: OC[P+](CO)(CO)CO
- outcome [1]: inactive
- outcome [2]: inactive
- outcome [5]: inactive
- outcome [3]: inactive
- outcome [4]: inactive

SMILES: O=[N+]([O-])c1ccc(Cl)c([N+](=O)[O-])c1
- outcome [1]: inactive
- outcome [5]: inactive
- outcome [4]: inactive

SMILES: CC(C=O)Cc1ccc2c(c1)OCO2 (stereo not drawn)
- AC50 [1]: 12.8 µM (active)
- outcome [2]: inactive
- outcome [3]: inactive

SMILES: Cc1cc(SCc2sc(-c3ccc(C(F)(F)F)c(F)c3)nc2C)ccc1OCC(=O)O
- AC50 [1]: 9.54 µM (active)
- AC50 [2]: 25.2 µM (active)
- outcome [5]: inactive
- outcome [4]: inactive

SMILES: Brc1ccc(Br)cc1
- outcome [1]: inactive
- outcome [2]: inactive
- outcome [5]: inactive
- outcome [3]: inactive
- outcome [6]: inactive

SMILES: CCN(CC)C(=O)C(Cl)=C(C)OP(=O)(OC)OC
- outcome [1]: inactive
- outcome [4]: inactive

SMILES: CCOc1cc(C=O)ccc1O
- outcome [1]: inactive
- outcome [2]: inactive
- outcome [5]: inactive
- outcome [3]: inactive
- outcome [4]: inactive

SMILES: OC[C@@H](O)[C@H]1O[C@@H]2O[C@H](C(Cl)(Cl)Cl)O[C@@H]2[C@H]1O
- outcome [8]: inactive
- outcome [9]: inactive
- outcome [10]: inactive
- outcome [2]: inactive
- outcome [3]: inactive

SMILES: O=NN1CCCCCCC1
- outcome [8]: inactive
- outcome [9]: inactive
- outcome [2]: inactive
- outcome [3]: inactive
- outcome [4]: inactive

SMILES: Oc1c(Br)cc(Br)cc1Br
- outcome [8]: inactive
- AC50 [9]: 5.59 µM (active)
- AC50 [2]: 42 µM (active)
- outcome [5]: inactive

SMILES: CCOP(=S)(OCC)OP(=S)(OCC)OCC
- outcome [8]: inactive
- outcome [2]: inactive
- outcome [7]: inactive
- outcome [5]: inactive
- outcome [3]: inactive
- outcome [4]: inactive

SMILES: CCC(C)(C#N)N=NC(C)(C#N)CC (stereo not drawn)
- outcome [9]: inactive
- outcome [2]: inactive
- outcome [7]: inactive
- outcome [5]: inactive
- outcome [3]: inactive
- outcome [6]: inactive

SMILES: O=[N+]([O-])c1cccc2ccccc12
- AC50 [9]: 39.9 µM (active)
- outcome [10]: inactive
- outcome [2]: inactive
- outcome [5]: inactive
- outcome [3]: inactive
- outcome [6]: inactive

SMILES: CCC[N+](CCC)(CCC)CCC
- outcome [10]: inactive
- outcome [2]: inactive
- outcome [5]: inactive
- outcome [3]: inactive

SMILES: Nc1nc(N)nc(Cl)n1
- outcome [9]: inactive
- outcome [2]: inactive
- outcome [5]: inactive
- outcome [3]: inactive

SMILES: CCCCCCCCCCCCc1cccc(S(=O)(=O)O)c1
- outcome [8]: inactive
- outcome [2]: inactive

SMILES: C#C[C@]1(O)CC[C@H]2[C@@H]3CCC4=CC(=O)CC[C@]4(C)[C@H]3CC[C@@]21C
- outcome [2]: inactive

SMILES: Cc1cc(C(F)(C(F)(F)F)C(F)(F)F)ccc1NC(=O)c1cccc(I)c1C(=O)NC(C)(C)CS(C)(=O)=O
- outcome [9]: inactive
- outcome [2]: inactive
- outcome [5]: inactive
- outcome [6]: inactive
- outcome [4]: inactive

SMILES: CNC(=O)O/N=C/C(C)(C)S(C)(=O)=O
- outcome [8]: inactive
- outcome [2]: inactive
- outcome [5]: inactive

SMILES: CC(c1ccc(O)cc1)c1ccc(O)cc1
- outcome [8]: inactive
- outcome [10]: inactive
- AC50 [2]: 130 µM (active)
- outcome [5]: inactive
- outcome [6]: inactive
- outcome [4]: inactive

SMILES: O=c1[nH]c(=O)n(Cl)c(=O)n1Cl
- outcome [10]: inactive
- outcome [2]: inactive
- outcome [5]: inactive
- outcome [3]: inactive
- outcome [6]: inactive
- outcome [4]: inactive

SMILES: O=[N+]([O-])c1ccccc1O
- outcome [10]: inactive
- outcome [2]: inactive
- outcome [5]: inactive
- outcome [3]: inactive
- outcome [4]: inactive

SMILES: Nc1ccc(Br)cc1
- outcome [9]: inactive
- outcome [5]: inactive
- outcome [3]: inactive
- AC50 [4]: 100 µM (active)

SMILES: Oc1cc(Cl)c(Cl)cc1Cl
- outcome [5]: inactive
- outcome [3]: inactive

SMILES: COc1ccc(N)cc1
- outcome [2]: inactive
- outcome [5]: inactive
- outcome [3]: inactive
- outcome [4]: inactive

SMILES: Oc1c(Cl)cc(Cl)cc1Cl
- outcome [8]: inactive
- outcome [2]: inactive

SMILES: CNC(=O)CSP(=O)(OC)OC
- outcome [2]: inactive
- outcome [5]: inactive
- outcome [4]: inactive

SMILES: COc1ccccc1N
- outcome [10]: inactive
- outcome [2]: inactive
- outcome [5]: inactive
- outcome [3]: inactive
- outcome [6]: inactive

SMILES: BrCCCCBr
- outcome [2]: inactive
- outcome [3]: inactive
- outcome [4]: inactive

SMILES: Cc1cc(Cl)ccc1N
- outcome [8]: inactive
- outcome [2]: inactive
- outcome [5]: inactive
- outcome [3]: inactive
- outcome [4]: inactive

SMILES: O=C1C[C@@H]2OCC=C3CN4CC[C@]56c7ccccc7N1[C@H]5[C@H]2[C@H]3C[C@H]46
- outcome [2]: inactive
- outcome [5]: inactive
- outcome [3]: inactive

SMILES: CC1(C)[C@H](/C=C2\CCSC2=O)[C@@H]1C(=O)OCc1coc(Cc2ccccc2)c1
- outcome [8]: inactive
- outcome [2]: inactive

SMILES: CCCCOC(=O)COC(=O)c1ccccc1C(=O)OCCCC
- outcome [9]: inactive
- outcome [10]: inactive
- outcome [2]: inactive
- outcome [5]: inactive
- outcome [3]: inactive
- outcome [4]: inactive

SMILES: Cl[C@H]1OCCO[C@@H]1Cl
- outcome [10]: inactive
- outcome [2]: inactive
- outcome [5]: inactive
- outcome [6]: inactive

SMILES: CC(C)CP(=S)(S)CC(C)C
- outcome [8]: inactive
- outcome [9]: inactive
- outcome [3]: inactive
- outcome [4]: inactive

SMILES: Cc1cc(Cl)ccc1OC(C)C(=O)O (stereo not drawn)
- outcome [2]: inactive
- outcome [5]: inactive

SMILES: C=CC(=O)OCC(COC(=O)C=C)(COC(=O)C=C)COC(=O)C=C
- outcome [9]: inactive
- outcome [10]: inactive
- AC50 [2]: 8.13 µM (active)
- AC50 [6]: 100 µM (active)

SMILES: c1ccc(-c2cccc(-c3ccccc3)c2)cc1
- AC50 [9]: 27.3 µM (active)
- outcome [2]: inactive
- outcome [5]: inactive

SMILES: Cc1cccc(C)c1NC(=O)CN1CCCC1=O
- outcome [2]: inactive

SMILES: Oc1ccc(Cc2ccc(O)cc2)cc1
- AC50 [9]: 0.842 µM (active)
- outcome [4]: inactive
